Residual activity data for 15 compounds are collected here from ChEMBL document CHEMBL2218924, “A broad activity screen in support of a chemogenomic map for kinase signalling research and drug discovery” (Biochem J, 2013).

The target of assay [1] is Focal adhesion kinase 1 (Homo sapiens) (UniProt Q05397). The settings on record: at 10 µM.
Assay [2] has as its target Fibroblast growth factor receptor 1 (Homo sapiens) (UniProt P11362). The settings on record: at 1 µM.
Assay [3] has the same target. The settings on record: at 10 µM.
Assay [4] deals with Fibroblast growth factor receptor 2 (Homo sapiens) (UniProt P21802). The note with it: at 1 µM.
The target is the same in assay [5]. The note with it: at 10 µM.
Assay [6] addresses Fibroblast growth factor receptor 3 (Homo sapiens) (UniProt P22607). The note with it: at 1 µM.
For assay [7] the target is unchanged. The note with it: at 10 µM.
For assay [8], the target named is Tyrosine-protein kinase Fer (Homo sapiens) (UniProt P16591). The settings on record: at 1 µM.
Tyrosine-protein kinase Fer (Homo sapiens), sequence (P16591 whole entry, looked up): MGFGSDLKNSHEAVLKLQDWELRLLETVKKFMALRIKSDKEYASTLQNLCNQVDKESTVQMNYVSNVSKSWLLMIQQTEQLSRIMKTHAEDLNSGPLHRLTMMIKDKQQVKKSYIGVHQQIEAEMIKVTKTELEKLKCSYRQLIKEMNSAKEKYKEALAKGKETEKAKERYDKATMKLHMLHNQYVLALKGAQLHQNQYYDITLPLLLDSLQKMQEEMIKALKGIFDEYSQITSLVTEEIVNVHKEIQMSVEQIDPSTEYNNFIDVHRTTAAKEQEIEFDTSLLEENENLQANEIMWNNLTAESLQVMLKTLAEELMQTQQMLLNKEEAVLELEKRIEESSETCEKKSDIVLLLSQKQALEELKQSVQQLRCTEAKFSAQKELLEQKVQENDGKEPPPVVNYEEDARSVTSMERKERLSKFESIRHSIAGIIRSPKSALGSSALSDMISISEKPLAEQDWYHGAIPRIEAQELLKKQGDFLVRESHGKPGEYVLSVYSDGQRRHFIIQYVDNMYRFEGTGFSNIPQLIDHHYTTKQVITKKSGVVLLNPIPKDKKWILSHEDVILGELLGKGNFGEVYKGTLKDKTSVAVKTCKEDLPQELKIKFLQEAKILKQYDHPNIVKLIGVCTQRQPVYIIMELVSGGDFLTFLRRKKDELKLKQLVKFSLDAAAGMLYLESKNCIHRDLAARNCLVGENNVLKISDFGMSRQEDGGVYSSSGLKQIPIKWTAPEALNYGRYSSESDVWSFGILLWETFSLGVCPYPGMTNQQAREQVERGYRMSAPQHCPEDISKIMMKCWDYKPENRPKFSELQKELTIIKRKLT
The target is the same in assay [9]. The settings on record: at 10 µM.
The target of assay [10] is Tyrosine-protein kinase Fes/Fps (Homo sapiens) (UniProt P07332). The note with it: at 1 µM.
The target is the same in assay [11]. The note with it: at 10 µM.
In assay [12] the target is Tyrosine-protein kinase Fgr (Homo sapiens) (UniProt P09769). The note with it: at 1 µM.
Tyrosine-protein kinase Fgr (Homo sapiens), sequence (P09769 2-529 limits assumed): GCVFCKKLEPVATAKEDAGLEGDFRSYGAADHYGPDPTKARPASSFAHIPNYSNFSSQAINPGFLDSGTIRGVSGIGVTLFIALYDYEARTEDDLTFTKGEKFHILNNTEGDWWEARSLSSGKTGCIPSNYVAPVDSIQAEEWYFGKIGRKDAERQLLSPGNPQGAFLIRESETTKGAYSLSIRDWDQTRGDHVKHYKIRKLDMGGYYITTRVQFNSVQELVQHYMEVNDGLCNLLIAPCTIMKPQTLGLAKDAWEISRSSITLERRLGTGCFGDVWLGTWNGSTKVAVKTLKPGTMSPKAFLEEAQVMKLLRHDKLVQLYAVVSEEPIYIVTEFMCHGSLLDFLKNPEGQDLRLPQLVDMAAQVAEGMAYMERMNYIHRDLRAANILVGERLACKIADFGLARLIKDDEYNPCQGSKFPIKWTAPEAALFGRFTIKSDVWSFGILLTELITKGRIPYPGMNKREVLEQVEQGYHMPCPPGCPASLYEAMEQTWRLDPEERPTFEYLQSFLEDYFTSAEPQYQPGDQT
For assay [13] the target is unchanged. The settings on record: at 10 µM.
Assay [14] has as its target Vascular endothelial growth factor receptor 1 (Homo sapiens) (UniProt P17948). The note with it: at 1 µM.
The target is the same in assay [15]. The note with it: at 10 µM.
The target in assay [16] is Receptor-type tyrosine-protein kinase FLT3 (Homo sapiens) (UniProt P36888). The note with it: at 1 µM.
Receptor-type tyrosine-protein kinase FLT3 (Homo sapiens), sequence (P36888 whole entry): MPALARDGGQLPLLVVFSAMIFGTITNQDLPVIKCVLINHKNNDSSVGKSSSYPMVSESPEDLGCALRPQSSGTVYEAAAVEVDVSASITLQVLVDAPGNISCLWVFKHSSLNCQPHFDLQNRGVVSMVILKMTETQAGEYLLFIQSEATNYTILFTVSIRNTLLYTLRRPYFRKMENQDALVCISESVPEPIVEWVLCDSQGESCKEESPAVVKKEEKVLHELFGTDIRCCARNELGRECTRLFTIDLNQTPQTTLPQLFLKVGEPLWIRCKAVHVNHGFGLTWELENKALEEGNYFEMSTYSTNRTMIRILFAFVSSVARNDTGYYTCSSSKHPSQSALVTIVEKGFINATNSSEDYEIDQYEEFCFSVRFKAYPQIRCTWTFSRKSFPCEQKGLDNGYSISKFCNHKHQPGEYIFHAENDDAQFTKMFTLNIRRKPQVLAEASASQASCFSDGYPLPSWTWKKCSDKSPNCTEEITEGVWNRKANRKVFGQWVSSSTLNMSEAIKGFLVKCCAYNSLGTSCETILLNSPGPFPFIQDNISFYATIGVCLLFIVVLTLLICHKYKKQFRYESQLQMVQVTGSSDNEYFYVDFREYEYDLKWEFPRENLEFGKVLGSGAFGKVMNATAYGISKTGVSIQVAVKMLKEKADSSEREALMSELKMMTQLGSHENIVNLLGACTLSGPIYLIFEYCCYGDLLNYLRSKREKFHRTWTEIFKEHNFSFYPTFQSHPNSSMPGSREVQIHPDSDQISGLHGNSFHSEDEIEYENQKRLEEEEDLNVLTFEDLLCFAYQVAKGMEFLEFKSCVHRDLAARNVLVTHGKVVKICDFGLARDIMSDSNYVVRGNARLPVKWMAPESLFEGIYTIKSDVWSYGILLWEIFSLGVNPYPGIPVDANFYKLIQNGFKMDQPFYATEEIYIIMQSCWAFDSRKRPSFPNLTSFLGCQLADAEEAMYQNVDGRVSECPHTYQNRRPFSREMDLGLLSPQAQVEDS
For assay [17] the target is unchanged. The note with it: at 10 µM.
For assay [18], the target named is Vascular endothelial growth factor receptor 3 (Homo sapiens) (UniProt P35916). The note with it: at 1 µM.
Assay [19] addresses Fibroblast growth factor receptor 4 (Homo sapiens) (UniProt P22455). The settings on record: at 1 µM.
Assay [20] has the same target. The settings on record: at 10 µM.

Fibroblast growth factor receptor 4 (Homo sapiens), sequence (P22455 22-802 limits assumed): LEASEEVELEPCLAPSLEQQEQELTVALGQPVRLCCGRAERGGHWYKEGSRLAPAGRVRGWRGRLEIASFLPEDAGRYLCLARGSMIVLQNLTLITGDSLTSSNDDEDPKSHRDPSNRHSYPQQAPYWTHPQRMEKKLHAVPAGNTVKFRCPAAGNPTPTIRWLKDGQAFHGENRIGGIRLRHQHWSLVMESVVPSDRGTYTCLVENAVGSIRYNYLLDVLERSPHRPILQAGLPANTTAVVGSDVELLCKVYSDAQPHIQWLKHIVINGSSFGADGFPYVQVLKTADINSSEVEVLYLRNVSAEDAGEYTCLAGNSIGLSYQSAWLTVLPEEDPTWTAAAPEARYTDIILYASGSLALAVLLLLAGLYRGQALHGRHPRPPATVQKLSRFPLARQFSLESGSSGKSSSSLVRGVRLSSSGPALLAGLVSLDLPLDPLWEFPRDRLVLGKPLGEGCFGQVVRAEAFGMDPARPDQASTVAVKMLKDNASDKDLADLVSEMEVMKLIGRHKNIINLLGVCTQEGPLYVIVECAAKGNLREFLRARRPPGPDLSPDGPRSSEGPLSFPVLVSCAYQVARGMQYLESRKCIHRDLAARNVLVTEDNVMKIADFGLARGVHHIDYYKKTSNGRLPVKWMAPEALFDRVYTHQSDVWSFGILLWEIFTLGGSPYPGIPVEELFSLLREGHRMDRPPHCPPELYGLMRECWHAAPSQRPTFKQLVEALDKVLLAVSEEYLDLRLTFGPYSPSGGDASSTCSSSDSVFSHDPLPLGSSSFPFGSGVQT
Focal adhesion kinase 1 (Homo sapiens), sequence (Q05397 2-1052 limits assumed): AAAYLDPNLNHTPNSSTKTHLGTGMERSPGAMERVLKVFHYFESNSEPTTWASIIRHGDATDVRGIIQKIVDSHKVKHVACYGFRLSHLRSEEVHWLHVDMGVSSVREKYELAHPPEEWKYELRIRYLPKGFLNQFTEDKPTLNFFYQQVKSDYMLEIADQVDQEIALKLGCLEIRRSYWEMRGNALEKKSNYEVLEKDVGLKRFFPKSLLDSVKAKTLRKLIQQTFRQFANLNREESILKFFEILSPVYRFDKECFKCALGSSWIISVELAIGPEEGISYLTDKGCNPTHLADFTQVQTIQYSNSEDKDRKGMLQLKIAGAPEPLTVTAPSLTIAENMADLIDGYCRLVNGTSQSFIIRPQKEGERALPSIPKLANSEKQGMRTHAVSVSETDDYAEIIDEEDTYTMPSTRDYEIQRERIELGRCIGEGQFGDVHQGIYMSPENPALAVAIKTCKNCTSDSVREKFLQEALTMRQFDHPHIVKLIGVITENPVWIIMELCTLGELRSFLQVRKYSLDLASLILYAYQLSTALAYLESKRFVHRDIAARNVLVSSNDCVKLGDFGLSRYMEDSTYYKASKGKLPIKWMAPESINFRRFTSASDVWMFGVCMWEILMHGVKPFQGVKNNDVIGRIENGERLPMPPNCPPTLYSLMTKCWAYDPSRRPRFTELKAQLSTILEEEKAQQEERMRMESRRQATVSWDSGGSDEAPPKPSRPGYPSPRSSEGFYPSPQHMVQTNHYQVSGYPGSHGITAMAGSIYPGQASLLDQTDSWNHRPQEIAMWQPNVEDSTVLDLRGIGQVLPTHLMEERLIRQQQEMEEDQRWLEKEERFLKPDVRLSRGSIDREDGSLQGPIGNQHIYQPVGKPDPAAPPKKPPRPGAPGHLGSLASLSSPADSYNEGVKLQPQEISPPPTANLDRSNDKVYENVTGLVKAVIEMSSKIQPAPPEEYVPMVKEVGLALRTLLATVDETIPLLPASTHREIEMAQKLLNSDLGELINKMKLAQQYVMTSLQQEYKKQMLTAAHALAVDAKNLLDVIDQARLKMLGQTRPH
Fibroblast growth factor receptor 1 (Homo sapiens), sequence (P11362 22-822 limits assumed): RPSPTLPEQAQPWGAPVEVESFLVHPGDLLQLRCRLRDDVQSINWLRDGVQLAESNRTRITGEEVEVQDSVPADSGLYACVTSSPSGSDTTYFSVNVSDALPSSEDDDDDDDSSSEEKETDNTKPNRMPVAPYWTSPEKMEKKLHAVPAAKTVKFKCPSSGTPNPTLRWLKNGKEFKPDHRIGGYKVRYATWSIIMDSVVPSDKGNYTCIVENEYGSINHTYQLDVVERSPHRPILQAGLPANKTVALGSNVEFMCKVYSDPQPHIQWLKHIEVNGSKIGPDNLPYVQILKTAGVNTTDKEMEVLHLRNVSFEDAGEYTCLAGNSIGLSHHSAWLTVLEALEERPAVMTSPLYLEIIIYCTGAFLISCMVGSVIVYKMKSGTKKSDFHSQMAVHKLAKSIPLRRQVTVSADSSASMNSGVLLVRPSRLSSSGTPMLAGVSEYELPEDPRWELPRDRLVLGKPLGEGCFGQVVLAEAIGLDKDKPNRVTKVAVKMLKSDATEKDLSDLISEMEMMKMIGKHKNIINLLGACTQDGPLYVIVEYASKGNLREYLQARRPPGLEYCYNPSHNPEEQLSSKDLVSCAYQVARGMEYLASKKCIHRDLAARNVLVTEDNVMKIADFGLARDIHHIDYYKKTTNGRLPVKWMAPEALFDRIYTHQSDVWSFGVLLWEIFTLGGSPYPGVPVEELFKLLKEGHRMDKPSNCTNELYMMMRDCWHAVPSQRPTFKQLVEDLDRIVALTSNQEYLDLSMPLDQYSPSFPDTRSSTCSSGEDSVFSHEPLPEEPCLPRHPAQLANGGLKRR

As for `O=C1Nc2ccccc2/C1=C1/Nc2ccccc2/C1=N\OCCC(O)CO` (stereo not drawn), the residual activity in [1] was 1%; in [2], 2%; in assay [3], -1%; in assay [4] it was 20%; in assay [5], 2%; in assay [6], 22%. The residual activity in assay [7] was 23%; in [8] it was 37%; in [9] it was 35%; in assay [10], 71%; in assay [11], 48%; in [12], 3%. Also, the residual activity in assay [13] was 3%; in [14], 1%; in [15], 0%; in [16] it was 0%; in [17], 0%; in assay [18] it was -1%.
With `Cc1cncc2cccc(S(=O)(=O)N3CCCN(C(=O)CN)C[C@H]3C)c12`, the residual activity in assay [2] was 76%; in [3], 20%; in assay [7], 93%; in assay [12] it was 99%; in assay [13], 53%; in assay [14], 82%. Further, the residual activity was 63% in assay [15], 100% in assay [16], 86% in assay [17] and 78% in assay [18].
Turning to `Cc1ccc(S(=O)(=O)/C=C/C#N)cc1`, the residual activity in assay [1] was determined as 102%; in [2] it was 91%; in [3] it was 82%; in assay [4], 108%; in assay [5], 89%; in [6] it was 118%. The residual activity was 118% in assay [7]; 115% in assay [19]; 106% in assay [20]; 101% in assay [8]; 99% in [9]; 97% in assay [10]. In addition, the residual activity in assay [11] amounted to 108%; in assay [12] it was 108%; in [13], 105%; in [14], 96%; in assay [15] it was 100%; in assay [17], 89%. Moreover, in assay [18], the residual activity was 98%.
Consider `O=[N+]([O-])c1ccc(-c2nc(-c3ccc(F)cc3)c(-c3ccncc3)[nH]2)cc1`, for which the residual activity is 102% in assay [1]; 102% in assay [2]; 82% in [3]; 112% in assay [4]; 99% in assay [5]; 109% in assay [6]. Also, the residual activity in assay [7] was determined as 99%; in assay [19], 122%; in assay [20] it was 92%; in assay [8] it was 100%; in assay [10], 100%; in [11], 116%. Moreover, the residual activity in assay [12] amounted to 103%; in [13], 96%; in assay [14], 77%; in assay [15], 46%; in [16], 104%; in [17], 90%. The residual activity in assay [18] worked out at 78%.
In the case of `N#Cc1cnc2cnc(NCc3cccnc3)cc2c1Nc1ccc(F)c(Cl)c1`, the residual activity was found to be 21% in assay [2]; 12% in assay [3]; 48% in [4]; 30% in [5]; 38% in assay [6]; 18% in assay [7]. Moreover, the residual activity stood at 92% in assay [20]; 83% in assay [8]; 95% in assay [9]; 19% in assay [10]; 12% in assay [11]; 11% in assay [12]. Also, the residual activity in assay [13] came out at 4%; in assay [14], 14%; in assay [15], 7%; in assay [16], 2%; in assay [17], 0%; in assay [18] it was 8%.
As to `C[C@@H](N)[C@H]1CC[C@H](C(=O)Nc2ccncc2)CC1`, the residual activity was 96% in [1]; 95% in assay [2]; 98% in assay [3]; 102% in assay [4]; 82% in assay [5]; 93% in assay [7]. Further, the residual activity in assay [19] turned out to be 100%; in assay [20] it was 103%; in [8], 100%; in [10], 108%; in assay [11], 108%; in assay [12], 103%. The residual activity in assay [13] came out at 90%; in [14], 118%; in [15] it was 108%; in [16] it was 97%; in assay [17] it was 95%; in assay [18], 100%.
With `COc1cc2ncc(-c3ccccc3)nc2cc1OC`, the residual activity in assay [1] came out at 95%; in [4], 100%; in assay [5], 93%; in assay [9], 99%; in assay [10] it was 126%; in [11], 87%. Further, the residual activity in assay [14] amounted to 95%; in assay [15] it was 67%; in assay [16], 57%; in [17], 16%; in assay [18], 71%.
As to `Oc1ccc(Nc2nc(-c3ccc(Cl)cc3)cs2)cc1`, the residual activity in [1] stood at 94%; in [2] it was 128%; in assay [3], 86%; in assay [4], 119%; in [5] it was 93%; in [6], 132%. Moreover, the residual activity came out at 137% in assay [7]; 125% in assay [19]; 118% in [20]; 94% in assay [8]; 100% in assay [9]; 106% in [10]. The residual activity in assay [11] is 95%; in [12] it was 96%; in assay [13], 93%; in assay [14], 99%; in [15], 77%; in [16] it was 70%. For the same compound, the residual activity came out at 56% in assay [17] and 45% in assay [18].
Consider `O=C1Nc2ccc(Br)cc2/C1=C\c1cc2c([nH]1)CCCC2`, for which the residual activity in assay [1] stood at 58%; in assay [2], 81%; in assay [3] it was 81%; in [4], 63%; in [5], 53%; in [8], 119%. Moreover, the residual activity was determined as 107% in assay [10]; 78% in assay [11]; 72% in assay [13]; 17% in assay [14]; 20% in assay [15]; 3% in assay [16]. For the same compound, the residual activity in assay [17] and in assay [18] was 1% in each case.
Turning to `N#C/C(=C(\N)Sc1ccc(N)cc1)c1ccccc1C(F)(F)F`, the residual activity was determined as 95% in assay [1]; 112% in assay [2]; 83% in assay [3]; 100% in assay [4]; 102% in [6]; 93% in assay [7]. The residual activity in [19] amounted to 86%; in assay [20] it was 90%; in assay [8] it was 88%; in assay [9] it was 79%; in assay [10], 93%; in assay [11], 100%. Further, the residual activity in assay [12] came to 88%; in [13], 73%; in [14], 83%; in assay [15] it was 38%; in assay [16], 62%; in assay [17], 59%. Further, the residual activity in assay [18] is 65%.
Consider `CC(C)n1cnc2/c(=N/c3cccc(Cl)c3)nc(NCCO)[nH]c21`, for which the residual activity in assay [1] turned out to be 11%; in assay [2] it was 87%; in assay [3], 19%; in assay [4], 101%; in [5], 37%; in assay [6] it was 106%. For the same compound, the residual activity in assay [7] amounted to 59%; in assay [19] it was 114%; in assay [20], 110%; in [9] it was 47%; in [10], 58%; in [11], 12%. Besides, the residual activity was determined as 48% in assay [12]; 12% in assay [13]; 68% in assay [14]; 30% in [15]; 20% in [16]; 1% in [17]. The residual activity in assay [18] was 42%.
With `c1ccc2c(-c3ccncc3)c[nH]c2c1`, the residual activity was found to be 65% in assay [1]; 90% in assay [3]; 111% in assay [4]; 87% in [5]; 112% in assay [19]; 94% in assay [20]. Besides, the residual activity in assay [8] stood at 109%; in [9] it was 97%; in assay [10] it was 111%; in assay [11], 72%; in assay [13] it was 91%; in [14], 85%. Further, the residual activity in assay [15] is 63%; in [16], 107%; in assay [17], 78%; in [18] it was 91%.
On to `Ic1cccc(CSc2nnc(-c3ccncc3)o2)c1`, for which the residual activity in [1] was 90%; in [2] it was 98%; in [3], 71%; in assay [4] it was 99%; in assay [5], 82%; in [6], 106%. Besides, the residual activity amounted to 93% in [7]; 112% in assay [19]; 98% in [20]; 93% in [8]; 100% in assay [9]; 88% in assay [10]. The residual activity in assay [11] came to 92%; in [12] it was 80%; in assay [13], 81%; in [14] it was 26%; in [15], 19%; in [16] it was 30%. Also, the residual activity was 19% in assay [17] and 22% in [18].
Consider `N#CCCc1ccc2c(c1)-c1[nH]c3ccc([N+](=O)[O-])cc3c1CC(=O)N2`, for which the residual activity in assay [1] was determined as 22%; in [2], 47%; in assay [3], 17%; in assay [5], 48%; in assay [10], 16%; in [11], 5%. Further, the residual activity in [12] was determined as 15%; in assay [13] it was 6%; in assay [14] it was 24%; in [15] it was 11%; in [16] it was 19%; in assay [17], 8%. Further, in assay [18], the residual activity came to 10%.
Turning to `Nc1ccc2ncnc(NCCc3ccc(Oc4ccccc4)cc3)c2c1`, the residual activity was 94% in [1]; 92% in [2]; 28% in [3]; 77% in [4]; 48% in assay [5]; 54% in assay [6]. In addition, the residual activity in assay [7] amounted to 33%; in [19], 107%; in [20] it was 80%; in assay [8] it was 93%; in assay [9], 84%; in assay [10] it was 91%. Further, the residual activity in assay [11] worked out at 87%; in assay [12] it was 84%; in assay [14], 54%; in assay [15], 26%; in [16], 33%; in [17], 9%. The residual activity in assay [18] amounted to 15%.
